Laboratory results as given in PubChem BioAssay (NCATS).
Inconclusive results are not listed. Unmarked numbers belong to inactive results. Active and inactive are the calls of the source. Calls come from the whole dose curve; as a rule, active = well fitted inhibition curve with a large enough effect; inconclusive = small, poorly fitted or top-dose-only effect, or effect the other way; inactive = flat fitted curve, though single readings scatter.
% is set by controls: 0 for no effect and ±100 for the full control effect; potency is the fitted concentration of half-maximal effect.

What follows are compounds tested against ATP-dependent 6-phosphofructokinase (Trypanosoma brucei brucei) (UniProt O15648) (assay: qHTS Assay to Find Inhibitors of T. brucei phosphofructokinase: hit validation (AID 492961;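 for activity change, negative = inhibition: luminescence reports ADP formed as PFK phosphorylates fructose-6-phosphate with ATP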)). Conditions: T. brucei PFK, ADP-Glo luminescence; series mostly up to 51.4 µM; activity change, negative = inhibition: at the top concentration.
Sequence of ATP-dependent 6-phosphofructokinase (Trypanosoma brucei brucei) (O15648 whole entry, looked up): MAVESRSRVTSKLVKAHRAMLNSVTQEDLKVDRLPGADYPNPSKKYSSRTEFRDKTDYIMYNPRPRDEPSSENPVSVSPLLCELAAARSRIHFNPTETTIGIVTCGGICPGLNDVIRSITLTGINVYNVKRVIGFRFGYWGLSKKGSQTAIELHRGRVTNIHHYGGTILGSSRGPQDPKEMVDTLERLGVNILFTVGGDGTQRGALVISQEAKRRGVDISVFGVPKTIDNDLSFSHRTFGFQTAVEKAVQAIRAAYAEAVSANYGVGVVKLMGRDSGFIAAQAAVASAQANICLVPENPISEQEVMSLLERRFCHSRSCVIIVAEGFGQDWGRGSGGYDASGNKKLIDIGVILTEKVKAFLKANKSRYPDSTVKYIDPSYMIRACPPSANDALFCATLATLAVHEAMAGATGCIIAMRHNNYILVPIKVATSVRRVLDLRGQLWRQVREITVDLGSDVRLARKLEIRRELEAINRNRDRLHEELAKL
In short: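 ADP-Glo luminescence read-out of ADP formed by 1.25 nM PFK from 0.1 mM ATP and 0.5 mM F6P (TEA pH 8.0, 45 min, RT). Compounds titrated; activity normalized to no-enzyme and full-enzyme controls.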
`COc1ccc(-c2ccc3cc(C(=O)O)ccc3c2)cc1C12CC3CC(CC(C3)C1)C2` was tested, and the Potency was 15.8 µM (active).
With `Nc1ccc(S(=O)(=O)Nc2ccccn2)cc1` the “activity change, negative = inhibition” value was 1.76% [at 24.3 µM].
With `Cc1cccc(Nc2ccncc2S(=O)(=O)NC(=O)NC(C)C)c1` the “activity change, negative = inhibition” value was 3.43% [at 24.3 µM].
`CCCN[C@H]1CCc2nc(N)sc2C1` was tested, and the “activity change, negative = inhibition” value was 0%.
`CCn1cc(C(=O)O)c(=O)c2cc(F)c(N3CCNCC3)nc21` was tested, and the “activity change, negative = inhibition” value was 6.54% [at 24.3 µM].
With `COc1cc(NCc2ccc3nc(N)nc(N)c3c2C)cc(OC)c1OC` the “activity change, negative = inhibition” value was 6.46%.
For `C[C@]12C=CC(=O)C=C1CC[C@@H]1[C@@H]2C(=O)C[C@@]2(C)[C@H]1CC[C@]2(O)C(=O)CO`, the “activity change, negative = inhibition” value was -3.94%.
For `CCn1cc(C(=O)O)c(=O)c2cc(F)c(N3CCN(C)CC3)cc21`, the “activity change, negative = inhibition” value was -6.49%.
`CCOCC(O)COc1ccc(NC(=O)CC[S+](C)C)cc1` (stereo unspecified) was tested, and the “activity change, negative = inhibition” value was 2.71%.
With `CC1=NN(c2ccccc2)C(=O)C1` the “activity change, negative = inhibition” value was 2.67%.
With `CNCC[C@H](Oc1cccc2ccccc12)c1cccs1` the “activity change, negative = inhibition” value was -2.57%.
With `CCCCCCNC(=O)n1cc(F)c(=O)[nH]c1=O` the “activity change, negative = inhibition” value was 8.43%.
With `OC(Cn1cncn1)(Cn1cncn1)c1ccc(F)cc1F` the “activity change, negative = inhibition” value was -0.0258%.
In the case of `COc1cccc(N(C)C(=S)Oc2ccc3c(c2)CCCC3)n1`, the “activity change, negative = inhibition” value is reported as -5%.
For `O=NN(CCCl)C(=O)NC1CCCCC1`, the “activity change, negative = inhibition” value was -4.37%.
`O=C(O)c1cc(=O)[nH]c(=O)[nH]1` was tested, and the “activity change, negative = inhibition” value was -1.25%.
For `COc1cc([C@@H]2c3cc4c(cc3[C@H](O)[C@H]3COC(=O)[C@H]23)OCO4)cc(OC)c1OC`, the “activity change, negative = inhibition” value was 4.04%.
For `CC(C)(C#N)c1cc(Cn2cncn2)cc(C(C)(C)C#N)c1`, the “activity change, negative = inhibition” value was -2.69%.
For `COc1ncnc(NS(=O)(=O)c2ccc(N)cc2)c1OC`, the “activity change, negative = inhibition” value was 0.471%.
For `CN1CCN(c2c(F)cc3c(=O)c(C(=O)O)cn4c3c2OCN4C)CC1`, the “activity change, negative = inhibition” value was 6.37%.
For `CC[C@H](NC(C)C)[C@H](O)c1ccc(O)c2[nH]c(=O)ccc12`, the “activity change, negative = inhibition” value was 3.84%.
With `Oc1c(Cl)cc(Cl)c2cccnc12` the “activity change, negative = inhibition” value was 17.3%.
In the case of `CCCc1cc(C(N)=S)ccn1`, the “activity change, negative = inhibition” value is reported as -6.61%.
With `O=C(O)c1cn(C2CC2)c2cc(N3CCNCC3)c(F)cc2c1=O` the “activity change, negative = inhibition” value was -2.58% [at 24.3 µM].
`S=P(N1CC1)(N1CC1)N1CC1` was tested, and the “activity change, negative = inhibition” value was -1.7%.
With `COC(=O)Nc1nc2ccc(C(=O)c3ccccc3)cc2[nH]1` the “activity change, negative = inhibition” value was 7.68% [at 24.3 µM].
`CC(C)Cn1cnc2c(N)nc3ccccc3c21` was tested, and the “activity change, negative = inhibition” value was 0%.
`CC(=O)Oc1ccccc1C(=O)Nc1ncc([N+](=O)[O-])s1` was tested, and the “activity change, negative = inhibition” value was -18.6%.
`O=P(O)(O)C(O)(Cc1cccnc1)P(=O)(O)O` was tested, and the “activity change, negative = inhibition” value was -3.22%.
With `COC(=O)Nc1nc2ccc(Sc3ccccc3)cc2[nH]1` the “activity change, negative = inhibition” value was 2.28% [at 24.3 µM].
For `CC(C)OC(=O)C(C(=O)OC(C)C)=C1SC=CS1`, the “activity change, negative = inhibition” value was -4.53%.
